Test in all cases: DAPPL (digital affinity profiling via proximity ligation, sequencing); 10 mM Tris-HCl pH 7.5, 50 mM NaCl, 1 mM DTT, 4% glycerol, room temperature, 30 min; GST-TFs on glutathione beads, 16-mer random dsDNA library, 0.1% formaldehyde crosslink after washing; high values mean tight binding
For assay [1], the target named is T1, FEV (Homo sapiens, UniProt Q99581 1-238).
T1 sequence: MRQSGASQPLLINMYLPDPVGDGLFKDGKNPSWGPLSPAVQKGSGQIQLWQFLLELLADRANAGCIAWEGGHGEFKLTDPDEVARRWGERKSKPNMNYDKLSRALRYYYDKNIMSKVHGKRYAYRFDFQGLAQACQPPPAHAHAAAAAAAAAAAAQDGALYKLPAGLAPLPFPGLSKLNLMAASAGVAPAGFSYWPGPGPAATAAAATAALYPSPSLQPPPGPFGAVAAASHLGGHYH
Conditions: protein: recombinant; tags: N-terminal GST; dsDNA, one strand shown. In short, it runs like this: (§1)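 Each value of binding signal is a hexamer's read frequency for a factor divided by the same hexamer's frequency in the tag-only sample. Barcoded, bead-captured GST fusions of human transcription factors made in yeast were pooled with that sample and incubated with 200 nmole of a random double-stranded 16-mer DNA library in Tris/NaCl/DTT/glycerol buffer at room temperature for 30 min. Washing, 0.1% formaldehyde crosslinking, proximity ligation, PCR and Illumina NextSeq500 sequencing followed.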

In assay [2] the target is ETV5 (Homo sapiens, UniProt P41161 1-510). To be noted: protein: recombinant; tags: N-terminal GST; dsDNA, one strand shown. In short, it runs like this: as §1
Assay [3] deals with HSF1 (Homo sapiens, UniProt Q00613 1-529). Conditions: protein: recombinant; tags: N-terminal GST; chain copies: 3; dsDNA, one strand shown. A digest of the protocol: as §1
Assay [4] addresses T2, SPIC (Homo sapiens, UniProt Q8N5J4 1-248).
T2 sequence: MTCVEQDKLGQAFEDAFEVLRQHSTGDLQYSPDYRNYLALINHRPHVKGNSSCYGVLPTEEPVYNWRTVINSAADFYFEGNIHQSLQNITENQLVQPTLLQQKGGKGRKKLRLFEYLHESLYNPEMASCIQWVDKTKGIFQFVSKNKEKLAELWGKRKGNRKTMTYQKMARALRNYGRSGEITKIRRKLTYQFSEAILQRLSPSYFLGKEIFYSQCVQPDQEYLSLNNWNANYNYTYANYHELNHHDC
Conditions: protein: recombinant; tags: N-terminal GST; dsDNA, one strand shown. In short, it runs like this:
as §1

The target in assay [5] is ELF4 (Homo sapiens, UniProt Q99607 1-663). To be noted: protein: recombinant; tags: N-terminal GST; dsDNA, one strand shown. In short, it runs like this: as §1
In assay [6] the target is T3, ELK4 (Homo sapiens, UniProt P28324-2 1-405).
T3 sequence: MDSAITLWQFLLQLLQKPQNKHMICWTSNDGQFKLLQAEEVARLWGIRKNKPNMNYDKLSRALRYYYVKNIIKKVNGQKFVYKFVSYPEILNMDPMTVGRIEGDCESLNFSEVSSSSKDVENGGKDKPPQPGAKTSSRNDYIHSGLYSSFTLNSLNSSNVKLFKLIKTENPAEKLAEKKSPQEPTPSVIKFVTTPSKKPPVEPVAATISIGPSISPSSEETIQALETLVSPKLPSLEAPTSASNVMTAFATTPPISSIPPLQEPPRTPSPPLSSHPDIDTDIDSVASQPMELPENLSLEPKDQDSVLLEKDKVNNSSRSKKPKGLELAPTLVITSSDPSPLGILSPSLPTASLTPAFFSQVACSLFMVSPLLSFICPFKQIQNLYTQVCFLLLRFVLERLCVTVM
To be noted: protein: recombinant; tags: N-terminal GST; dsDNA, one strand shown. A digest of the protocol:
as §1

In assay [7] the target is T4, ETV2 (Homo sapiens, UniProt O00321 1-342).
T4 sequence: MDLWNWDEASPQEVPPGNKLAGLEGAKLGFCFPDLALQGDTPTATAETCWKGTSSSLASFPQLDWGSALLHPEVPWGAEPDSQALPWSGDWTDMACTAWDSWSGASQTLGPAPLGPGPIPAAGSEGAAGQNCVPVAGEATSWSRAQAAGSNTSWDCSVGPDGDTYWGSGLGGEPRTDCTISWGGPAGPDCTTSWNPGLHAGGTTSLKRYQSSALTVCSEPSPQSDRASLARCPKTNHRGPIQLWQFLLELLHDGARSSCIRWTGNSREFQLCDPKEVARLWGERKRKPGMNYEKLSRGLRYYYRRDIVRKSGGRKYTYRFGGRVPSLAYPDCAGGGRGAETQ
Conditions: protein: recombinant; tags: N-terminal GST; dsDNA, one strand shown. In short, it runs like this: as §1

For assay [8], the target named is T5, ELF3 (Homo sapiens, UniProt P78545 1-371).
T5 sequence: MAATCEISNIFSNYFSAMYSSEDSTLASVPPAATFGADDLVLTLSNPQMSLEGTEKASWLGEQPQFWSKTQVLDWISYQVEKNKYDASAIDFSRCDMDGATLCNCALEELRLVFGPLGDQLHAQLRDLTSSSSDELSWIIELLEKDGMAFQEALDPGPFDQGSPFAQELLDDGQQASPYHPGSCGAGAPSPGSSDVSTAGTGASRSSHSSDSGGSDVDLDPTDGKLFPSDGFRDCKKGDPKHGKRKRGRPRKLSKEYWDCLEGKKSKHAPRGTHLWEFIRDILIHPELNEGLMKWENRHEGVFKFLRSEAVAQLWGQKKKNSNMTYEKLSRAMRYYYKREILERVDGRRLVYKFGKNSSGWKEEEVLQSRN
Conditions: protein: recombinant; tags: N-terminal GST; dsDNA, one strand shown. A digest of the protocol:
as §1

Assay [9] has as its target CRX (Homo sapiens, UniProt O43186 1-299). Conditions: protein: recombinant; tags: N-terminal GST; dsDNA, one strand shown. In short, it runs like this: as §1
The target in assay [10] is ETV1 (Homo sapiens, UniProt P50549 1-477). To be noted: protein: recombinant; tags: N-terminal GST; dsDNA, one strand shown. A digest of the protocol: as §1
For assay [11], the target named is T6, ERF (Homo sapiens, UniProt P50548 1-548).
T6 sequence: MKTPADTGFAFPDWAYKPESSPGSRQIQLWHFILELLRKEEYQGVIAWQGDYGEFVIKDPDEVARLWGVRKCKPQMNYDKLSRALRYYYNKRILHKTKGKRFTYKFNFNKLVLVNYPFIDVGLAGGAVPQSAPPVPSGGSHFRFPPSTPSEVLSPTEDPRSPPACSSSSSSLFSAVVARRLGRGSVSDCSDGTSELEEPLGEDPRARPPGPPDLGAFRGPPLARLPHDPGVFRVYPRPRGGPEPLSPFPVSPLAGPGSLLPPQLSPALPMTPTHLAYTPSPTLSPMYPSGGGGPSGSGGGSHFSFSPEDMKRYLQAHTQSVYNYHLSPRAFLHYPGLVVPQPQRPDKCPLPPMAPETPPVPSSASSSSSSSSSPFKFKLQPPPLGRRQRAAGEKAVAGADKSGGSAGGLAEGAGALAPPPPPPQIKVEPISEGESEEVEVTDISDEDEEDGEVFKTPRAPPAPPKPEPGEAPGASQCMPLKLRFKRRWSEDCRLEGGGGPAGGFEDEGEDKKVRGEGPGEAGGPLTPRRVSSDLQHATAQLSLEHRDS
Conditions: protein: recombinant; tags: N-terminal GST; dsDNA, one strand shown. A digest of the protocol:
as §1

Assay [12] has as its target T7, ETV3L (Homo sapiens, UniProt Q6ZN32 1-361).
T7 sequence: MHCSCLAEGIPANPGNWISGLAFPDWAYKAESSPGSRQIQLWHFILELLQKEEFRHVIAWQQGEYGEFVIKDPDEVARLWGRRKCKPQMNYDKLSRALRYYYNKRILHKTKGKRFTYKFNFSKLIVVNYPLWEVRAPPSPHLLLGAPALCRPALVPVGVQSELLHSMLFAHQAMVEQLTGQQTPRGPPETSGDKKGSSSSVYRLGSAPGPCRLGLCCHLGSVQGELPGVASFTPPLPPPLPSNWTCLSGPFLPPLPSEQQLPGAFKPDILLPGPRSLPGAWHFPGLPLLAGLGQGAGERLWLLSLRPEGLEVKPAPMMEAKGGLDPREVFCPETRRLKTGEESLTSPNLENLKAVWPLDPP
To be noted: protein: recombinant; tags: N-terminal GST; dsDNA, one strand shown. A digest of the protocol: as §1

Assay [13] addresses T8, ETS2 (Homo sapiens, UniProt P15036 1-469).
T8 sequence: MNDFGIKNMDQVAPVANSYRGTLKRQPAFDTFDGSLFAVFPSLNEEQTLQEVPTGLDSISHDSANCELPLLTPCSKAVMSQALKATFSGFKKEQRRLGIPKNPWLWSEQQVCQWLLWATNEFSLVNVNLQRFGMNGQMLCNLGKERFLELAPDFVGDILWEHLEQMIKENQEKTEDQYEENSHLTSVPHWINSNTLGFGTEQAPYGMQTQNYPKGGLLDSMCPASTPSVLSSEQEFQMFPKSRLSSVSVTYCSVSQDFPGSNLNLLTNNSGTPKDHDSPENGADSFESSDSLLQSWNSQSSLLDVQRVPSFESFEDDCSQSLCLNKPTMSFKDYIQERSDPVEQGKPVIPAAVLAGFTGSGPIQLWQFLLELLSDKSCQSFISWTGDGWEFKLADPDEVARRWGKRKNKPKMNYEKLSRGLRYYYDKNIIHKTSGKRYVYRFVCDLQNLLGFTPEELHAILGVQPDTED
To be noted: protein: recombinant; tags: N-terminal GST; dsDNA, one strand shown. A digest of the protocol: as §1

Assay [14] concerns the target T9, SPDEF (Homo sapiens, UniProt O95238 1-335).
T9 sequence: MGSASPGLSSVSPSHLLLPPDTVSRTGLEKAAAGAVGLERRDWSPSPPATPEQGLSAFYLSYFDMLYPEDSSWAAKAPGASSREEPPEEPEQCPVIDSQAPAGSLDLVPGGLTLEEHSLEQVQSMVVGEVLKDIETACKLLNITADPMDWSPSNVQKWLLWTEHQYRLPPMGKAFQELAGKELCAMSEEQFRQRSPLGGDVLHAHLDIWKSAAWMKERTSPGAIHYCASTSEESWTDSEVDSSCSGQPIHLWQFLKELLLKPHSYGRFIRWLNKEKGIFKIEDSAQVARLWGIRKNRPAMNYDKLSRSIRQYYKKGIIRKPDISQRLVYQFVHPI
To be noted: protein: recombinant; tags: N-terminal GST; dsDNA, one strand shown. A digest of the protocol: as §1

Assay [15] deals with T10, ETV7 (Homo sapiens, UniProt Q9Y603 1-341).
T10 sequence: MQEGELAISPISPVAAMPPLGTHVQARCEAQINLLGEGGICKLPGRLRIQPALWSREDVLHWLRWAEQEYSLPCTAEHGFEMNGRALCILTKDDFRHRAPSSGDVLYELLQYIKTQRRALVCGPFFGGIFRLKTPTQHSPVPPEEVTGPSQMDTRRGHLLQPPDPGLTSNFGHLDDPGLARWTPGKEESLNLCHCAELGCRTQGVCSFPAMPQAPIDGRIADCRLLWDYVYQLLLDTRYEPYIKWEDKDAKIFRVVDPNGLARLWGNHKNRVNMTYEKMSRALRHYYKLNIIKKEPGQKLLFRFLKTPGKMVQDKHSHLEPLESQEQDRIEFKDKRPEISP
To be noted: protein: recombinant; tags: N-terminal GST; dsDNA, one strand shown. A digest of the protocol:
as §1

In assay [16] the target is T11, ELF5 (Homo sapiens, UniProt Q9UKW6-2 1-255).
T11 sequence: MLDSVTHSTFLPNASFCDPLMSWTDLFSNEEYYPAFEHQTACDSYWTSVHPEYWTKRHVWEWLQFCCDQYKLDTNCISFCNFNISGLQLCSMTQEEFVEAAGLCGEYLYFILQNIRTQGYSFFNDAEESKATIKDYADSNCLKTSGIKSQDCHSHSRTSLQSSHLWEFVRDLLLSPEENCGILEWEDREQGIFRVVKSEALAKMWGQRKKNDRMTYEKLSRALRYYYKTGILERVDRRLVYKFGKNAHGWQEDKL
Conditions: protein: recombinant; tags: N-terminal GST; dsDNA, one strand shown. A digest of the protocol: as §1

The target in assay [17] is T12, ETV3 (Homo sapiens, UniProt P41162-2 1-143).
T12 sequence: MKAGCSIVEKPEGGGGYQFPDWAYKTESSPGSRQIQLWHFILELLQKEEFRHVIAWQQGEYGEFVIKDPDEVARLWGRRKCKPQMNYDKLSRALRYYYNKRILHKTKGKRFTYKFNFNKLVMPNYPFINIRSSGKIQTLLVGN
Conditions: protein: recombinant; tags: N-terminal GST; dsDNA, one strand shown. In short, it runs like this:
as §1

For assay [18], the target named is ETV6 (Homo sapiens, UniProt P41212 1-452). To be noted: protein: recombinant; tags: N-terminal GST; dsDNA, one strand shown. A digest of the protocol: as §1
Sequence of ETV6 (P41212 whole entry): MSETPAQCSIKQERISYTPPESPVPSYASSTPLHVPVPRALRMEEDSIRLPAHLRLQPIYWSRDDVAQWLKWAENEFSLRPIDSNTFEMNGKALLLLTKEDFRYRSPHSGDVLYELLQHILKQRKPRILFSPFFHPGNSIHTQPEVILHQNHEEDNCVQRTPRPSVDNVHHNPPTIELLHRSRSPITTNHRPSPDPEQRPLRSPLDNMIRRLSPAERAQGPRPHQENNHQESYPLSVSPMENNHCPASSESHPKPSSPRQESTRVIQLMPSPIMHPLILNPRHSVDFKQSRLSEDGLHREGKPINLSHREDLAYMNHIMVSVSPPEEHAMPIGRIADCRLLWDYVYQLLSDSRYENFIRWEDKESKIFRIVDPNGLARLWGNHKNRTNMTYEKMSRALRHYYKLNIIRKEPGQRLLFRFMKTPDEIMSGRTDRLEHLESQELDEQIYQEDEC

Sequence of ETV5 (P41161 whole entry): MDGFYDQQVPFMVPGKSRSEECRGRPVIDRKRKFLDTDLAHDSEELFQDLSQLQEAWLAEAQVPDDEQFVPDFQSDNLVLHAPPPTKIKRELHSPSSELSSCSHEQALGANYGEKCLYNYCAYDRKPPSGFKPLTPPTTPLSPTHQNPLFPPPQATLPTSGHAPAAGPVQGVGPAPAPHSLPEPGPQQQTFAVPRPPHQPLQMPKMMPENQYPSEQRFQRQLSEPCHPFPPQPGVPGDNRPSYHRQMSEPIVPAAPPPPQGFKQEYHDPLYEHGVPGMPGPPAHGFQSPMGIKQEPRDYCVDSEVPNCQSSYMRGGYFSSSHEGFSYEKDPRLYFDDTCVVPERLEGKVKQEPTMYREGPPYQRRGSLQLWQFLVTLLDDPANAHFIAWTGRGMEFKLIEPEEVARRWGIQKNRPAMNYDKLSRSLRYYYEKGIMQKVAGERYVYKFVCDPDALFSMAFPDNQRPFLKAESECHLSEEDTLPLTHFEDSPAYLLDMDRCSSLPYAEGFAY
Sequence of ELF4 (Q99607 whole entry): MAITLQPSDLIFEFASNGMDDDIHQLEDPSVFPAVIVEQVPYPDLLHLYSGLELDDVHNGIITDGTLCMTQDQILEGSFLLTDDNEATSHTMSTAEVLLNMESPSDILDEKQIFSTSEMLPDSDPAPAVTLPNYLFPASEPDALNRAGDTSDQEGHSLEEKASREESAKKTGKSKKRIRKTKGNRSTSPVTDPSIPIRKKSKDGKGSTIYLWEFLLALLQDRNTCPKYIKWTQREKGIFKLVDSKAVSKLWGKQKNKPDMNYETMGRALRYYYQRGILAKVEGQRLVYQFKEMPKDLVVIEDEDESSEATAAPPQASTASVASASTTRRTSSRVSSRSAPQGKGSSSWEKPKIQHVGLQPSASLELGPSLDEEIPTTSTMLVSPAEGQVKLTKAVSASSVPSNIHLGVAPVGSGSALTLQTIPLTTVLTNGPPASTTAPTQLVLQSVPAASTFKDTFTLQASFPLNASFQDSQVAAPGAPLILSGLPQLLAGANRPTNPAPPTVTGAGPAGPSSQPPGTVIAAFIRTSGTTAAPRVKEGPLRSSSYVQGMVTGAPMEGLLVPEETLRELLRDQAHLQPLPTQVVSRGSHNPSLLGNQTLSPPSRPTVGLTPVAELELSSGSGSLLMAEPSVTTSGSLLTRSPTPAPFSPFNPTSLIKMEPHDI
Sequence of CRX (O43186 whole entry): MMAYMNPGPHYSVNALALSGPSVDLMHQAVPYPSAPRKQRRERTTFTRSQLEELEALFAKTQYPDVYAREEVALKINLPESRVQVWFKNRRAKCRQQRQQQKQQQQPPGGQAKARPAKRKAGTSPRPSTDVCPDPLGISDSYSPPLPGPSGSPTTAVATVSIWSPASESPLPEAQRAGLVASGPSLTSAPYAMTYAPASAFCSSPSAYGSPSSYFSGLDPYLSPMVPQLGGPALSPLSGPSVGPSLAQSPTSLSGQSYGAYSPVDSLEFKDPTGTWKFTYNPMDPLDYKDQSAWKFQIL
Sequence of HSF1 (Q00613 whole entry): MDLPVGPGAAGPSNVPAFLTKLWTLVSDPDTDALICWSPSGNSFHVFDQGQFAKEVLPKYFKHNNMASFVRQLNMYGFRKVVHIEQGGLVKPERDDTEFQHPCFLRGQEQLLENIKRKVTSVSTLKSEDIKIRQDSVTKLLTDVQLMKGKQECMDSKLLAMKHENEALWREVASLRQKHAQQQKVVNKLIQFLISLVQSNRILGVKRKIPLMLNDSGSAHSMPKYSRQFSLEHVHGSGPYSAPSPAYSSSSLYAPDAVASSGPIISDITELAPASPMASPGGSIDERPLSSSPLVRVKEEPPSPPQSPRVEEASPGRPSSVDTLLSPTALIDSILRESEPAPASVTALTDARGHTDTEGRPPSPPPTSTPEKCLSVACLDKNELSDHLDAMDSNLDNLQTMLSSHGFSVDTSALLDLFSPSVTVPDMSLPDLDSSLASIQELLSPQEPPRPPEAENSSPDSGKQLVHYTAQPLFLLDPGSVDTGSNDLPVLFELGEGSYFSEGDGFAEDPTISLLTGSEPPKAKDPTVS
Sequence of ETV1 (P50549 whole entry): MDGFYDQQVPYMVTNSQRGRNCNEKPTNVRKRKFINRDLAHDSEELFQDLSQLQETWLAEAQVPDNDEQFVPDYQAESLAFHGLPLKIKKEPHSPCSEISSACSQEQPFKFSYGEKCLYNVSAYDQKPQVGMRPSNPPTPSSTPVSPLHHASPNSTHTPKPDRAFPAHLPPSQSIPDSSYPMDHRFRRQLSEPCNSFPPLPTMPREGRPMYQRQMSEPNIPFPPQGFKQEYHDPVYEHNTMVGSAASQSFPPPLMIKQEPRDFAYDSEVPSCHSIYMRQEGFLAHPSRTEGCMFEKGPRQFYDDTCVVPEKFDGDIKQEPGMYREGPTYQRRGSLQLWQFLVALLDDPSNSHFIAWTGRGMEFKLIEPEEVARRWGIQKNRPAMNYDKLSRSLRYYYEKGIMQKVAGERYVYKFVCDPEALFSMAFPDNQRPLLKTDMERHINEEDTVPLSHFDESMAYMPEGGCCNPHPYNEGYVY

As for TATCGT, the binding signal in [1] is 1.05 fold enrichment (6-mer frequency, TF over GST control); in assay [2] it was 1.12 fold enrichment (6-mer frequency, TF over GST control); in [3], 1.17 fold enrichment (6-mer frequency, TF over GST control); in [4], 1.09 fold enrichment (6-mer frequency, TF over GST control); in assay [5], 1.07 fold enrichment (6-mer frequency, TF over GST control); in assay [6], 1.13 fold enrichment (6-mer frequency, TF over GST control). The binding signal is 1.16 fold enrichment (6-mer frequency, TF over GST control) in [7]; 1.15 fold enrichment (6-mer frequency, TF over GST control) in [8]; 1.28 fold enrichment (6-mer frequency, TF over GST control) in assay [9]; 1.21 fold enrichment (6-mer frequency, TF over GST control) in assay [10]; 1.28 fold enrichment (6-mer frequency, TF over GST control) in assay [11]; 1.08 fold enrichment (6-mer frequency, TF over GST control) in [12]. Further, the binding signal in assay [13] was 1.11 fold enrichment (6-mer frequency, TF over GST control); in assay [14] it was 1.07 fold enrichment (6-mer frequency, TF over GST control); in [15], 1.08 fold enrichment (6-mer frequency, TF over GST control); in [16], 1.08 fold enrichment (6-mer frequency, TF over GST control); in assay [17] it was 1.15 fold enrichment (6-mer frequency, TF over GST control); in assay [18], 1.12 fold enrichment (6-mer frequency, TF over GST control).

For the origin of these results see publication PMC7862700, “An all-to-all approach to the identification of sequence-specific readers for epigenetic DNA modifications on cytosine”.
